According to ChEMBL document CHEMBL3988442, “University of Dundee, Small-Polar-MMV Screening Library” (2021):
About 13,000 (27%) of roughly 48,000 compounds showed an effect of 50% or more. The list shows a part of the results.

Each compound was assayed on Wolbachia pipientis (assay: Anti-Wolbachia Cell-Based Screen). Conditions: 5 µM.
Type: functional
Parameters: scale not given: in the data most compounds retested in dose-response had high values

Structure (SMILES) | Percent Effect
O=C(c1ccco1)N1CCOCC2(C1)CN(c1ccoc1)C(=O)CO2 (centres undefined) | 100.8%
CC(C)C(O)C1(CNC(=O)Nc2ccc(CN3CCOC3=O)cc2)CC1 (centres undefined) | -15.4%
c1cnc(-c2cnc(N3CCSCC3)nc2C2CCCO2)cn1 (centres undefined) | -3.576%
O=S(=O)(NCCNc1cc(-n2cccc2)ncn1)c1cccs1 | 9.931%
NC(=O)c1ccc(-c2nc3c(c(=O)[nH]2)CCNC3)cc1 | -6.229%
COc1c(C2CCCN2Cc2nc(-c3ccco3)no2)c(C)nn1C (centres undefined) | 131.1%
O=C(c1cnn2c1OCCC2)N1CCN(C/C=C/c2ccccc2)CC1 | 8.023%
Cc1oncc1C(=O)N1CC[C@H]2CO[C@H](CN3CCCC3)[C@H]2C1 | 2.112%
CC(C)CC(=O)N1CCCC2(CC(C(=O)Nc3ccccc3)=NO2)C1 (centres undefined) | 115.3%
COc1c(C)cnc(CN2CCOC(Cn3nc(C)nc3C)C2)c1C (centres undefined) | -9.057%
Cc1cccc(CN2CCN(c3ncnc4[nH]ccc34)CC2CCO)n1 (centres undefined) | 6.168%
CCc1nccn1-c1cncc(C2CCCN2Cc2ccc(F)cc2)n1 (centres undefined) | -3.137%
Cc1nn(C)c(Cl)c1C1CCCN1CCc1ccccn1 (centres undefined) | 5.429%
CCN1C(=O)CCCC12CCCN(C(=O)c1ccoc1)C2 (centres undefined) | -0.6496%
COc1ccc(COCC(O)CNC(=O)c2cccnc2)cc1 (centres undefined) | 15.02%
Cc1nnc(NCC2(c3ccccc3)CC2)c(C#N)c1C | 14.48%
COCCN1C(=O)C2(CCC(C(=O)Nc3ccccn3)CC2)N=C1C (centres undefined) | 12.9%
COCc1cc(O)nc(C2CCCN(Cc3cc(OC)ccc3F)C2)n1 (centres undefined) | -12.81%
CC(C)OCc1nn(C)c2c1CN(Cc1cccs1)CC2.O=CO | 90.1%
CC(C)N1CCC(CNCc2c[nH]nc2C(C)(C)C)C1 (centres undefined) | 9.105%
CC(=O)c1cccc(-c2nc3c([nH]2)CCNC3)c1F | -6.254%
CN(C)c1ncc(-c2ccc(C(N)=O)cc2)c(C2CNCCO2)n1 (centres undefined) | 99.82%
O=C(O)C1(Oc2ccccc2)CCN(c2ccncc2)CC1 | -10.06%

Structure (SMILES) | Percent Effect
Cn1cccc1C(=O)N1C[C@H](OCC2CCOCC2)[C@H]2COC[C@H]21 | -0.3996%
Cc1csc2c(=O)n(C(C)Cc3cccnc3)cnc12 (centres undefined) | 4.44%
CCCc1cc(C(=O)N2Cc3cnc(C(C)(C)C)nc3C2)ccn1 | -16.23%
O=C(Nc1cc(F)ccc1OCC1CCCO1)c1ccoc1 (centres undefined) | -0.8662%
CCOC(=O)CNC(=O)Cn1c(-c2ccoc2)nc(C)c1C | 117%
Cc1cnn(CC2CN(c3ncnc4ccccc34)CCO2)c1 (centres undefined) | -26.67%
O=C(c1cc(C2CC2)on1)N1CC[C@]2(C[C@H](Oc3cccnc3)CO2)C1 | -8.078%
COC(=O)CNC(=O)C(C)Oc1ccccc1C(F)(F)F (centres undefined) | -20.43%
CN(C)c1nccc(CNC(=O)NC(C)(C)C)n1 | -4.369%
CCc1nccn1CC(=O)Nc1cccc(C(=O)OC)c1 | 94.76%
CN(CCCc1cnn(C)c1)c1nccc(-c2cc(C(=O)O)ccn2)n1 | 108.4%
CCS(=O)(=O)CC(=O)Nc1cc(-c2cccc(F)c2F)n[nH]1 | 100.6%
CNC(=O)CCCNCc1c(C(C)C)nn(C)c1N(C)C | -0.6366%
CN(Cc1ccncc1)C(=O)Nc1cnn(CC(N)=O)c1 | -7.922%
Cc1ccc(OC(C)CNC(=O)c2c[nH]nn2)cc1 (centres undefined) | 4.97%
CS(=O)(=O)N1C[C@H](C(=O)Nc2cnccn2)C[C@H]2OCC[C@H]21 | -3.249%
CC(C)N(Cc1cnn(C)c1)C(=O)c1ccnc(N(C)C)c1 | 14.77%
NCc1ccnc(Oc2ccccc2)c1 | 91.83%
Cc1ccc(CNc2ccn(CCC(N)=O)n2)c(Br)c1 | -13.88%
O=C(CN1CCCC1Cn1cncn1)NCCc1c(F)cccc1F (centres undefined) | -7.499%
CC(C)n1nc2c(cc1=O)CN(Cc1ccc(-n3cccn3)cc1)CC2 | 0.8403%
CCC(CNC1CCN(C(=O)N(C)C)CC1)Oc1ccccc1C (centres undefined) | 14.11%
Cn1ccnc1CN1CC[C@@H]2[C@@H](CCC(=O)N2CCc2c[nH]cn2)C1 | 16.03%

Structure (SMILES) | Percent Effect
COc1ccc(NC(=O)C2CCCO2)cc1OCc1cccnc1 (centres undefined) | 5.381%
N#Cc1cccnc1N1CCCN(C(=O)CCn2cccn2)CC1 | 107%
NC(=O)c1cnn2c1NCC(CNC1(c3ccccc3)CCC1)C2 (centres undefined) | 91.1%
O=C(Cc1cccc(F)c1F)NS(=O)(=O)c1ccc(Cl)cn1 | 3.295%
CS(=O)(=O)N1CCC(NC(=O)COc2ccc(Cl)cc2)CC1 | 131.2%
Cn1ccc(C(=O)N2CCC(Cc3cccc4ncccc34)C2)n1 (centres undefined) | 142.2%
Cc1ccc(CN2CC[C@@H]3OCCN(S(C)(=O)=O)[C@H]3CC2)s1.O=C(O)C(F)(F)F | 114.1%
Cc1cc(C(=O)N2CCC3(CC2)c2nc[nH]c2CCN3CC(C)C)no1 | -20.9%
COc1ccccc1C1(CNc2cn[nH]c(=O)c2Cl)CCOCC1 | -1.761%
CN(C)C[C@H]1C[C@@H]2CN(C(=O)c3ccco3)C[C@@H]2O1 | -6.391%
CCc1noc(C)c1C(=O)N1CCN(c2nc(C)cc(OC)n2)CC1 | -4.975%
COc1c(CNC(c2ccc(F)cc2)C(C)(C)C)c(C)nn1C (centres undefined) | 23.53%
O=C(O)C(F)(F)F.O=C(O)C(F)(F)F.c1cc(CN2CCC3(CCOCC3COCC3CC3)CC2)ccn1 (centres undefined) | -8.349%
Cc1cc(CCC(=O)N2CC[C@H](O)C2)ccc1Br | 2.583%
COC1CCCN(c2nc(C)nc3c2CCN(Cc2ccco2)CC3)C1 (centres undefined) | -0.6049%
Cc1nc2cc(O)nn2c(C)c1CCC(=O)N(C)Cc1ccccc1 | 86.37%
COc1cccc(CC2(C(=O)O)CCN(c3nccs3)CC2)c1 | 5.275%
N#Cc1ccc(NCc2cccnc2N2CCC(C(N)=O)CC2)cn1 | 11.59%
CS(=O)(=O)NC1CCCN(C(=O)NCc2ccccc2Cl)C1 (centres undefined) | 118.4%
CCCN1CCC(Cc2noc(-c3cc4cccnc4nc3C)n2)CC1 | 109.3%
OCCN1CCC(CNCc2cn(-c3ccccc3)nn2)CC1 | 3.58%
COCc1ccccc1NC(=O)NCc1ccc(OCC2CC2)nc1 | 7.542%
CCc1nnc2n1CCN(Cc1nc(-c3ccoc3)no1)C2 | -0.9507%

Structure (SMILES) | Percent Effect
Cc1ccc(-c2cc(C)nc(C3CCCN3S(C)(=O)=O)n2)cc1 (centres undefined) | 112.5%
CCOCC1CN(S(C)(=O)=O)Cc2ncn(CC3CC3)c21 (centres undefined) | -5.705%
Cc1ccc(N2C[C@H]3OCC[C@H]3[C@H](C(=O)NC3CCCC3)C2)nn1 | 11.3%
CCNC(=O)C1(Cc2cc(-c3ccccc3)no2)CCCN(C(C)=O)C1 (centres undefined) | 105.3%
CC(=O)c1ccc(C(=O)N(C)Cc2nc(-c3ccccn3)no2)s1 | -11.07%
Cc1ccc(=O)n(CC2(O)CCN(Cc3c(F)cccc3F)CC2)n1 | 89.56%
O=C(O)c1cccnc1CN1CCCCC1CCc1ccccn1 (centres undefined) | 108.5%
O=C(NCC(CO)Cc1cccc(OC(F)(F)F)c1)c1cnccn1 (centres undefined) | 103%
O=C(Nc1cc(C(F)(F)F)c[nH]c1=O)C1CCCNC1 (centres undefined) | 107.9%
Cn1nccc1-c1ccc2nc(C3CCN(CCO)CC3)nn2c1.O=C(O)C(F)(F)F | -15.06%
CC(C)n1cc(C(=O)NCCN(C)C)c2n[nH]c(=O)c-2c1 | 115.3%
Cc1ccc(-n2cc(CN3CCN(C)[C@@H]4CS(=O)(=O)C[C@@H]43)cn2)cc1 | 6.274%
c1ccc(N2CCN(Cc3cnc(C4CCCCO4)nc3)CC2)cc1 (centres undefined) | 50.77%
Oc1ccccc1CN1C[C@H](O)C[C@H]1c1nc(Cc2ccccc2)no1 | 2.62%
CN(C)S(=O)(=O)N1CC[C@]2(O)CCN(c3cc(C#N)ccn3)C[C@@H]2C1 | -4.757%
Cc1cnc(N2CCC3(CC2)CC3CNC(=O)C2CCC2)nc1.O=C(O)C(F)(F)F (centres undefined) | -2.894%
CN(C)CCN(Cc1ccccc1)C(=O)C1=NNC(=O)CC1 | -7.83%
Cl.Cn1ccnc1N1CCN(C(=O)Cc2ccc(Cl)cc2)CC1 | 89.82%
CCOCCC(=O)Nc1cc(C(N)=O)ccc1N1CCCC(C)C1 (centres undefined) | -3.919%
CCOC(=O)c1coc(N2CCN(Cc3cccc(OC)c3)C(=O)C2)n1 | -20.43%
CCc1cnc(CN2CCOC(c3nc(C)n[nH]3)C2)o1 (centres undefined) | -1.85%
COCCN(C(=O)c1c[nH]c2ncccc12)C1CCCC1 | 6.84%
Cc1noc(CNc2ccccc2CC(=O)N(C)C)n1 | -7.553%

Structure (SMILES) | Percent Effect
CC(C)C1CN(C(=O)c2ccc(N3CCCC3)nc2)CCS1 (centres undefined) | -8.119%
COc1ccc(S(=O)(=O)NCC(O)c2sccc2C)cc1Cl (centres undefined) | 7.194%
COCCN(Cc1ccccn1)C(=O)c1ccc(=O)n(C)c1 | 4.944%
Cc1ccsc1C(=O)NC1CCN(c2cnn(C)c2)C1=O (centres undefined) | -14.12%
Cn1cc(CN2CCCC(CCc3ccc(F)c(F)c3)C2)cn1 (centres undefined) | -4.852%
CNC(=O)c1cc2c(nc1N(C)C)CCN(S(=O)(=O)C1CC1)CC2.O=C(O)C(F)(F)F | -2.828%
CCn1c(C(=O)N2CCN(C(=O)NC(C)C)CC2)cc2ccccc21 | -5.351%
O=C(N1CCCC1)N1CCCC(c2nccn2Cc2ccncc2)C1 (centres undefined) | 19.93%
CCOCCCNC(=O)c1cc(C(C)C)nc(N2CCCCCC2)n1 | 4.863%
Cc1nc(CN2CCCN(C(=O)CCc3ccco3)CC2)cs1 | 136.5%
Cc1oc(-c2ccsc2)nc1CNC(C)Cn1cccn1 (centres undefined) | -4.999%
Cc1ccc(NCc2cnc3n2CCN(c2ncccn2)CC3)nn1 | 97.55%
CO[C@@H]1CN(c2ccccc2)S(=O)(=O)[C@@]12CCN(C(=O)N(C)C)C2 | 88.6%
COc1ccnc(N2CCN(C(=O)CCc3nccs3)CC2)n1 | -9.419%
Cc1nccn1-c1ccc(C(C)NCCc2ccccn2)cc1 (centres undefined) | 8.244%
Cc1nc(CNC2CC(=O)N(CCc3cccc(Cl)c3)C2)c[nH]1 (centres undefined) | 91.72%
CCc1nc(N)nc(N2CCCC3(CCN(C)CC3)CC2)c1C | 62.58%
CN1CC[C@]2(CN(C(=O)[C@H]3CCCO3)C[C@H]2c2ccccc2)C1=O | -10.86%
COc1ccc(CN2CCCC2)cc1Oc1ccc(NC(C)=O)cc1 | -0.1715%
N#Cc1nccnc1N1CCC(COCc2ccccc2)C1 (centres undefined) | -0.4127%
CC(CO)Nc1ccc(-c2nc(Cc3ccc(F)cc3)no2)cn1 (centres undefined) | -69.59%
O=C(CSCc1ccncc1)N(Cc1ccsc1)C1CC1 | 10.91%
